Source: PubChem BioAssay
Hits are enriched below; roughly 4.6% of the tested compounds scored in any of these assays.
tim23-1 inh = inhibits growth of tim23-1 mutant yeast; S. cerevisiae tim23-1 growth, BacTiter-Glo luminescence, 24 h; inhibition, % at 20 µM; 330,000 tested, 1.3% active; AID 463212;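 active = growth inhibition of the mutant yeast at or above 50%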;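 note: temperature-sensitive mutant grown at 25 °C; plate controls were DMSO-treated mutant yeast for no effect and medium wells lacking yeast for full effect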
tim10-1 inh = growth inhibitors of tim10-1 mutant yeast; S. cerevisiae tim10-1 ts strain growth, BacTiter-Glo, 24 h; inhibition, % at 20 µM; 330,000 tested, 2.2% active;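 active = inhibition of at least 40%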;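 note: mutant grown at 25 °C; 0% = DMSO wells with yeast and 100% = wells holding no yeast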
NALP3 yeast inh = inhibitors of NALP3 inflammasome in yeast | Yeast reconstituted NLRP3/ASC/caspase-1, beta-gal luminescence, 24 h | inhibition, % at 10 µM | 330,000 tested, 0.39% active | AID 2825;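 active = inhibition of 50% or more; inactive = inhibition below 50%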;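 note: plate controls were induced DMSO wells for no effect and uninduced yeast grown without galactose for full effect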
TIM10 inh = growth inhibitors of TIM10 yeast strain. AID 463195. S. cerevisiae TIM10 strain growth, BacTiter-Glo luminescence, 24 h. 330,000 tested, 1.4% active. inhibition, % at 10 µM;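 active = inhibition of 40% or more at the single tested concentration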;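 note: wild-type TIM10 isogenic control strain grown at permissive 25 °C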
SKKanGAS inh = inhibitors of SKKanGAS S. pyogenes growth in kanamycin (SK-promoter or general growth effect); inhibition, % at 7.5 µM; BacTiter-Glo, 6 h; 300,000 tested, 1.3% active;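 active = mean replicate score, as percent of positive control median, at least 50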;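 note: strain carries kanamycin resistance gene driven by streptokinase promoter and grows in 40 µg/ml kanamycin; loss of luminescence reflects streptokinase promoter inhibition or plain growth inhibition; 0% = median of DMSO wells and 100% = positive control at its reference dose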
tim10-1 conf = tim10-1 yeast growth inhibition, confirmed; shares compounds with tim10-1 inh; S. cerevisiae tim10-1 ts strain growth, BacTiter-Glo, 24 h; inhibition, % at 20 µM; 7,400 tested, 56% active; AID 463213;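 active = inhibition of yeast growth at or above a set limit in either of two repeat tests at 20 µM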;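 note: tim10-1 mutant grown at permissive 25 °C to find synthetic lethal compounds; 0% = DMSO yeast wells and 100% = medium wells without yeast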
TIM10 conf = confirmation of TIM10 yeast growth inhibitors; shares compounds with TIM10 inh; S. cerevisiae tim10 strain growth, BacTiter-Glo luminescence, 24 h; inhibition, % at 10 µM; 4,600 tested, 63% active; AID 463215;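 active = inhibition of yeast growth at or above a set limit in either of two replicates at 10 µM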;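 note: this counterscreen used the strain with wild-type TIM10; 0% = yeast with DMSO and 100% = medium wells lacking yeast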
tim23-1 conf = tim23-1 yeast growth inhibition, confirmed | shares compounds with tim23-1 inh | S. cerevisiae tim23-1 growth, BacTiter-Glo luminescence, 24 h | inhibition, % at 20 µM | 4,400 tested, 83% active | AID 463218;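 active = inhibition above about 39% in either of two replicate wells at 20 µM, limit read from the data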;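 note: temperature-sensitive tim23-1 mutant grown at 25 °C; 0% = DMSO wells with yeast and 100% = medium wells without yeast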
An asterisk follows results filed as active; ? = inconclusive; . = not tested or not shown.

SMILES	tim23-1 inh	tim10-1 inh	NALP3 yeast inh	TIM10 inh	SKKanGAS inh	tim10-1 conf	TIM10 conf	tim23-1 conf
COc1cc(NC(=O)c2ccc([N+](=O)[O-])o2)ccc1NC(=O)c1cccs1	59.3*	45.5*	24.9	31.6	22.1	38.8*	.	-14.3
COc1ccc2sc3ccccc3c(=O)c2c1OC	57.7*	40.8*	20.2	52.3*	-2.8	56.8*	50.2*	64.1*
C=CCSc1n[nH]c(-c2ccc(OCCCC)cc2)n1	72.1*	41.2*	34.9	56.1*	-1.7	17.4	48.0*	67.1*
CCOC(=O)C1=C(COC(=O)CCCOc2ccccc2)NC(=O)NC1C (centres undefined)	0.9	-17.8	15.0	-14.2	.	.	.	.
COc1cccc2nc3cc(C)c(C)cc3nc12	50.1*	63.5*	20.8	43.4*	54.4*	53.4*	32.9*	53.7*
COc1ccc(-c2nc(SCC(=O)NC3CCCCC3)n[nH]2)cc1	13.4	5.6	12.0	8.6	-12.4	.	.	.
COc1cc(-c2c(C#N)c(N)nc3c2CCCC3)ccc1O	15.7	8.0	-2.4	5.3	-1.3	.	.	.
CCCN1CCN(C(=O)C2CCN(c3nnc(C)c4c(C)n(-c5ccc(C)cc5)nc34)CC2)CC1	-9.4	5.5	26.9	8.7	2.1	.	.	.
CN(CC(=O)NCCc1ccc(S(N)(=O)=O)cc1)CC(=O)Nc1ccccc1C(F)(F)F	9.7	15.5	10.7	-0.1	.	.	.	.
CC(=O)c1cccc2c(O)c(C3=Nc4ccccc4C3=O)[nH]c12	88.3*	72.7*	8.9	63.2*	?	56.8*	-27.5	89.6*
O=C(Nc1nc(-c2ccco2)c(-c2ccco2)s1)c1c(F)cccc1Cl	37.5	30.2	12.4	24.8	.	.	.	.
Cc1cc2n(n1)C(c1ccco1)Nc1ccccc1-2 (centres undefined)	21.3	14.9	11.3	6.7	-10.5	.	.	.
CN(C)c1ccc(N=Nc2nc3ccccc3n2C)cc1	86.5*	64.6*	36.5	81.9*	13.0	74.2*	73.2*	82.2*
Cc1cccc2c1NC(=O)C21N2CCCC2C(C(=O)c2ccc3ccccc3c2)C12C(=O)Nc1ccccc12 (centres undefined)	50.9*	46.5*	9.4	42.6*	11.5	71.3*	65.5*	57.2*
Cc1cccc(NC(=O)/C(C#N)=C\c2cccnc2)c1	79.0*	67.4*	21.5	65.8*	1.2	55.6*	58.9*	77.6*
O=C(N(c1ccccc1)c1ccccc1)N(c1ccccc1)c1ccccc1	51.7*	45.6*	-1.5	39.3	10.1	21.5	.	41.2*
CCOC(=O)C(C(=O)OCC)C(C(=O)OCC)N1CCOCC1 (centres undefined)	56.8*	62.7*	12.1	68.0*	-13.4	60.4*	71.0*	59.0*
O=C(NC(=O)c1ccccc1F)OCc1ccc(Cl)cc1Cl	50.2*	46.1*	38.7	17.5	-1.8	27.0	.	44.5*
CC(C)(C)n1nnnc1C(c1cccs1)N(Cc1ccccc1)Cc1cccnc1 (centres undefined)	34.0	21.7	-28.1	14.9	-1.1	.	.	.
CNc1nc(Nc2ccccc2)nc(OCC(F)(F)F)n1	-21.0	7.4	9.2	14.9	-0.8	.	.	.
Oc1c(C(c2ccccn2)N2CCC(Cc3ccccc3)CC2)cc(Cl)c2cccnc12 (centres undefined)	54.9*	43.4*	14.6	26.9	74.9*	27.7	.	68.5*
O=C(NCc1cccs1)c1cccnc1Cl	7.4	11.1	8.8	3.6	-1.5	.	.	.
CCCOc1ccc(C(=O)NCC2OCCc3ccccc32)cc1OC (centres undefined)	15.6	17.2	25.5	2.2	-5.6	.	.	.
O=C(Nc1ccncc1)Nc1cccc(Cl)c1Cl	-17.7	-12.0	14.3	-76.2	16.4	.	.	.
COc1ccc(C(C)(C)C)cc1NC(=O)COc1ccc(-c2nnco2)cc1	22.4	5.3	7.6	-0.6	.	.	.	.
Cc1ccc(NC(=O)CN(C)C(=O)c2cc(-c3cccs3)nn2-c2ccccc2)cc1	10.8	-8.4	23.1	8.3	.	.	.	.
Cn1c(NCCO)nc2c(c1=O)C1(CCCCC1)Cc1ccccc1-2	58.8*	59.5*	10.5	31.3	-8.7	37.1*	.	62.9*
